# Screening data: PubChem BioAssay, National Center for Advancing Translational Sciences (NCATS)
# Shown are actives, neighbours in structure and some others; about 17% of the full set was active somewhere.
# HT1080 IDH1KD tx – HT-1080 IDH1 knockdown cell toxicity (counter line) | 360,000 compounds, 2% hits | HT-1080 IDH1 knockdown viability, ATP luminescence, 48 h | Potency, µM (top dose mostly 46.1 µM), hits mostly cytotoxic
#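 % activity derives from luminescence (CellTiter-Glo), normalised to DMSO and no-cell wells. HT-1080-IDH1KD cells, 750/well, had 48 h compound exposure at 37 °C.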
# TDP1 cell noCPT – qHTS for Inhibitors of human tyrosyl-DNA phosphodiesterase 1 (TDP1): qHTS in cells in absence of CPT; DT40 Tdp1-/- hTDP1 cells, no CPT, ATP luminescence, 48 h; Potency, µM (series often up to 46.2 µM), most hits filed as inhibitors; 420,000 compounds, 15% hits; AID 686978, 2013; note: nearly all actives have a fitted effect of over 55% in size
#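 No-CPT arm: Tdp1-/-;hTDP1 DT40 cells (400/well) plus compounds, incubated ≥48 hr at 37 °C. Readout CellTiter-Glo luminescence.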
# TGFb inhibitor – blocks TGF-b signaling; Potency, µM (series often up to 46.1 µM), actives largely listed as inhibitors; HepG2 CAGA-GFP TGF-b/SMAD3 reporter, GFP fluorescence, 18 h; TGF-beta stimulated, 500 pg/mL final; 410,000 compounds, 1.2% hits; note: nearly all actives have a fitted effect of over 65% in size
#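 Cell-based qHTS in HEPG2 carrying a CAGA-GFP Smad reporter; compounds added before 500 pg/mL final TGF-beta, 18 h incubation at 37 degrees C, GFP fluorescence quantified per cell by imaging cytometry.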
# DT40 TDP1 CPT – growth inhibition of DT40 Tdp1-/-;hTDP1 cells with camptothecin (screen for TDP1 inhibitors); AID 686979; Potency, µM (top dose mostly 46.2 µM), most hits filed as inhibitors; 420,000 compounds, 12% hits; chicken DT40 Tdp1-/-;hTDP1 cells + 20 nM CPT, ATP luminescence, 48 h; note: nearly all actives have a fitted effect of over 55% in size
#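 Chicken DT40 Tdp1-/- cells complemented with human TDP1, 400 cells/well, exposed to compounds plus 20 nM camptothecin for at least 48 h at 37 C; viability read as ATP content by CellTiter-Glo luminescence.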
# HT1080NT lethal – kills 2HG-producing HT-1080-NT fibrosarcoma cells; HT-1080-NT fibrosarcoma viability, CellTiter-Glo ATP luminescence, 48 h; AID 686970; Potency, µM (highest dose often 46.1 µM), most hits filed as cytotoxic; 360,000 compounds, 1.6% hits;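 note: NT is the 2HG producing partner of a matched IDH1 knockdown line; nearly all actives have a fitted effect of over 55% in size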
#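 Viability of the 2HG-overproducing fibrosarcoma line after 48 hours of compound exposure at 37 degrees C was determined by luminescence with CellTiter-Glo, and concentration-effect curves were then fitted and categorized.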
# HepG2 viability – counter-screen for TGF-b inhibitors: cytotoxicity in HepG2 cells | 410,000 compounds, 0.76% hits | Potency, µM (top dose mostly 46.1 µM), most hits filed as cytotoxic | HepG2 CAGA-GFP viability, ATP luminescence, 18 h | AID 588856
#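 CellTiter-Glo luminescence gave cytotoxicity after 18 hours at 37 degrees C. The cells were HepG2 CAGA-GFP in 1% FBS DMEM, stimulated with 500 pg/mL TGF-beta after compound addition. %Activity was normalised to no-cell wells (complete cell-killing) and DMSO (no toxicity), and curves were fitted and classified.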
# A number is an active result; . = inactive; ? = inconclusive; / = no result given; ! = a repeat was not active; [ ] = dose if it differs, or a comment. Calls come from the whole dose curve; as a rule, active = well fitted curve in the direction sought with a large enough effect; inconclusive = small, poorly fitted or top-dose-only effect, or another doubt; inactive = no such curve, though single readings can be large; an effect the other way counts as inactive or inconclusive.
SMILES,HT1080 IDH1KD tx,TDP1 cell noCPT,TGFb inhibitor,DT40 TDP1 CPT,HT1080NT lethal,HepG2 viability
Cc1cc(Br)cn2c(Cc3ccccc3)c(-c3ccc(F)cc3)nc12,.,?,.,?,.,.
CCN(C(=O)COC(=O)c1c2c(nc3ccccc13)/C(=C/c1ccccc1)CC(C)C2)C1CCS(=O)(=O)C1 (stereo unspecified),?,13µM,?,?,?,.
COC(=O)C=C1CCC2C3CCC4=CC(=O)C(Br)CC4(C)C3C(=O)CC12C (stereo unspecified),.,16µM,.,?,.,.
COc1ccccc1NC(=O)C1=C(C)Nc2nc(SCc3ccccc3)nn2C1c1cccs1 (stereo unspecified),/,15µM,.,.,/,.
COc1ccc(CC(N)c2csc(NC(=O)NCCc3ccc(OC)c(OC)c3)n2)cc1 (stereo unspecified),?,?,.,18µM,?,.
CC(NC(=O)CN(c1ccc(Cl)cc1Cl)S(=O)(=O)c1ccccc1)c1ccccc1 (stereo unspecified),/,?,?,?,/,.
CCOC(=O)c1ccccc1NC(=O)c1cnc(N2CCOCC2)c2ccccc12,/,16µM,.,?,/,.
Cc1ccc(S(=O)(=O)CCC(=O)c2cccc([N+](=O)[O-])c2)cc1,6.5µM,2.6µM,11µM,2.1µM,?,.
CC(C)(C)OC(=O)NCCCCCNC(=O)c1[nH]cnc1C(=O)Nc1cc(Br)ccc1F,.,5.8µM,.,12µM,.,.
Cc1ccc(S(=O)(=O)N(C)C)cc1NC(=O)COC(=O)Cc1ccsc1,.,.,.,.,.,.
CC(C)c1nn2c(=O)cc(COC(=O)c3cccc(NC(=O)c4cccs4)c3)nc2s1,/,.,.,.,/,.
FC(F)(F)c1ccccc1Cc1c(-c2ccco2)nc2ccc(Br)cn12,?,?,?,?,?,.
COCCN1CCN(C(=O)c2ccc3nc(Cc4ccc(OC)c(OC)c4)oc3c2)CC1,.,6.5µM,.,12µM,7.3µM,.
Nc1c([N+](=O)[O-])cnnc1-c1ccccc1,.,.,.,.,.,.
Cc1cc(C)c2nc(N3CCN(C)CC3)c(C#N)cc2c1,.,?,.,.,.,.
Cn1cnnc1SCC(=O)NNC(=O)c1ccc(Cl)cc1,.,.,.,.,.,.
COc1ccc(S(=O)(=O)Nc2ccc(S(=O)(=O)Nc3cc(C)nc(C)n3)cc2)cc1OC,.,.,.,.,.,.
CC(=O)N1CCN(CC(=O)Nc2ccccc2Sc2ccccc2)CC1,.,23µM,.,?,.,.
[O-]C(=C(C(=S)Nc1cccc2ccccc12)[n+]1ccccc1)c1ccc2c(c1)OCCO2,.,?,.,.,.,.
OCC1OC(n2cnc3ncccc32)C(O)C1O (stereo unspecified),?,6.5µM,?,7.3µM,21µM,.
Cc1cccc(N2CCN(Cc3nnc(-c4ccccc4C)o3)CC2C)c1 (stereo unspecified),/,?,.,13µM,/,.
COc1ccccc1N1CCN(C(=O)CSc2nc(-c3ccco3)cc(C(F)(F)F)n2)CC1,.,23µM,?,?,.,.
COc1ccc(/C=N/Nc2nc(C)cc(-c3ccccc3)n2)cc1OC,.,?,.,.,.,.
COc1cc(-c2nc3cnccn3c2Nc2ccc(C(C)C)cc2)ccc1O,?,8.2µM,11µM,9.2µM,?,11µM!
Cc1c(C(=O)NCC(C)(C)N2CCOCC2)cnn1-c1ncc2c(n1)-c1ccccc1CCC2,/,.,/,.,/,/
CCCCCCn1nc(C(=O)Nc2nc3c(s2)CCCC3)c2ccccc2c1=O,.,?,.,15µM,.,.
